From PubChem BioAssay AID1347076 (National Center for Advancing Translational Sciences (NCATS), 2019)
Hit rate of the full screen: of about 400,000 compounds, about 13,000 (3.2%) were called active. About 18% were inconclusive and are not listed. The list comes from a sample in which actives are over-represented; it also holds similar structures and randomly drawn compounds. Values without a mark were called inactive. The call rests on the fitted dose curve; in most records, active means well fitted cell-killing curve with a large enough effect; inconclusive means small, poorly fitted or top-dose-only effect, or effect the other way; inactive means flat fitted curve, though single readings scatter.

assay: qHTS assay for MDR1-selective chemotherapeutics: Primary screen using the drug-selected MDR subline cells KB-V1; conditions: KB-V1 MDR cells viability, CellTiter-Glo, 72 h; series mostly up to 46.1 µM; activity change, negative = cytotoxicity: at the top concentration; further: nearly all actives have a fitted effect of over 60% in size
From the text: A prime difficulty in effectively treating cancer is the development of cellular resistance to multiple structurally unrelated anticancer drugs, a phenomenon known as multidrug resistance (MDR). […] Numerous strategies to overcome P-gp-mediated MDR have been explored, including the design of drugs that evade recognition and efflux, and development of inhibitors to block efflux and restore drug accumulation. […] An alternative approach is to exploit resistance by identifying drugs that target MDR cells over the non-resistant parental cells from which they were selected. […] The development of MDR1-selective agents represents a new strategy for resolving multidrug resistance, as it remains a long-standing clinical challenge for cancer chemotherapy.
Our goal is to identify compounds that selectively kill P-gp-expressing MDR cells. We will identify MDR1-selective compounds by comparing toxicity of compounds in the screening library against parental, drug-naive (KB-3-1) adenocarcinoma cells as well as their drug-selected MDR sub-line (KB-V1). The differential toxicity of compounds against these two cell lines will be used to identify MDR1-selective compounds, whose cytotoxicity is potentiated, rather than diminished, by P-gp expression. This assay will be utilized to conduct a quantitative high-throughput screen (qHTS) in collaboration with the NIH Chemical Genomics Center to identify selective agents, and probe hits arising from the screen will be validated using secondary assays and characterized through a well-established follow-up research program. This screen was run against the entire NCGC library collection of about 400,000 compounds.
NIH Molecular Libraries Probe Production Network [MLPCN]
NIH Chemical Genomics Center [NCGC]
PI: Michael Gottesman, National Cancer Institute, NIH
Briefly, 5 microL of media containing either KB-V1 cells (columns 1-2, 4-48) are dispensed into Greiner white, treated solid-bottom 1536-well assay plates (media-only control is added to column 3). Compounds are then transferred via Kalypsys pin tool equipped with 1536-pin array (10 nL slotted pins, V&P Scientific, San Diego, CA). Following addition of compound, the plates are incubated at 37 degrees C for 72 hours. CellTiter-Glo (2.5 µL/well) is then added, and the plates are read in a ViewLux reader (Perkin-Elmer, clear luminescence filter, 1 second exposure, 1x binning) following a 10 minute incubation. All cells are dispensed in DMEM phenol-red free media containing 10% FBS.
Library plates were screened starting from the lowest and proceeding to the highest concentration. Vehicle-only plates, with DMSO being pin-transferred to columns 5-48, will be inserted uniformly at the beginning and the end of each library in order to monitor and record any shifts in the background, which can be affected by reagent dispensers or loss in enzyme activity over time. Screening data will be corrected, normalized, and concentration-effect relationships will be derived by using publicly-available NCGC, NCATS curve fitting algorithms (http://ncgc.nih.gov/pub/openhts).
On the % scale 0 is the no-effect control and ±100 the full control effect; potency means the concentration at half of the fitted maximal effect.

| SMILES | activity change, negative = cytotoxicity | Potency |
| --- | --- | --- |
| COc1ccc(CNC(=O)CCCn2nc(C)c([N+](=O)[O-])c2C)cc1 | – | 25.9 µM (active) |
| COCCCNC(NC(=O)c1ccc(OC)cc1)C(Cl)(Cl)Cl (stereo not given) | -0.612% | – |
| COc1ccc(N2CCN(S(=O)(=O)c3ccc(-c4coc(C)n4)cc3)CC2)cc1 | 0% | – |
| COc1ccc(-c2csc(C(O)c3cccc(Cl)c3)n2)cn1 (stereo not given) | -5.18% | – |
| CC1(C(=O)NS(=O)(=O)c2ccc(Cl)cc2)CCN1C(=O)CC1CCCC1 (stereo not given) | 5.47% | – |
| CCC(C)(C)n1nnnc1CN1CCN(c2nc3ccc(C)cc3cc2C#N)CC1 | – | 23.1 µM (active) |
| O=C(Nc1nnc(-c2ccc(Cl)cc2)o1)c1ccccc1Br | – | 6.51 µM (active) |
| C=CCn1c(SCC(=O)c2ccc(Br)cc2)nnc1C(C)NC(=O)Cc1ccc(OC)cc1 (stereo not given) | 0.852% | – |
| O=C(NC1CCCC1)C(c1ccccn1)N(C(=O)c1csnn1)C1CCCC1 (stereo not given) | – | 20.6 µM (active) |
| COC(=O)c1scc(-c2ccc(C)cc2)c1S(=O)(=O)Nc1cc(Cl)c(OC)cc1OC | -3.69% | – |
| COc1ccc(Br)cc1C1CC(=O)Nc2c1c(C)nn2-c1nc(C)cc(C)n1 (stereo not given) | 3.24% | – |
| Cc1nn(-c2ccccc2)c(Cl)c1/C=N/NC(=O)c1nn(C)cc1[N+](=O)[O-] | -21.2% | – |
| CCC(C(=O)OCC(=O)Nc1ccccc1-c1ccccc1)c1ccccc1 (stereo not given) | -12.5% | – |
| Cc1ccc(S(=O)(=O)N2CCN(c3ncnc4ccccc34)CC2)cc1 | 0% | – |
| Cc1cc2ccccc2n1CCNC(=O)c1ccc(F)cc1 | 0% | – |
| COc1ccc(NC2CCCN(C(=O)c3ccccc3-c3ncc[nH]3)C2)cc1 (stereo not given) | 18.4% | – |
| CCC(C)NCCOCCOc1ccc(Br)cc1C (stereo not given) | – | 20.6 µM (active) |
| O=C(NCc1ccccc1Cl)c1csc([C@@H]2O[C@H](CO)[C@@H](O)[C@H]2O)n1 | 12.3% | – |
| O=C(NC(c1ccc(Cl)cc1)c1cnccn1)C1CCN(Cc2ccc(Cl)cc2)CC1 (stereo not given) | -6.8% | – |
| CC(=O)C1=CCC(c2ccccc2)N(S(=O)(=O)c2ccc(C)cc2)C1 (stereo not given) | 4.38% | – |

| SMILES | activity change, negative = cytotoxicity | Potency |
| --- | --- | --- |
| O=C(CCn1c(SCC(=O)c2ccccc2)nc2ccccc2c1=O)NCc1ccc(F)cc1 | – | 7.31 µM (active) |
| Cc1cc(OCC(=O)Nc2nccs2)c2c(C)c(C)c(=O)oc2c1 | -5.19% | – |
| Cc1ccc(Cc2nc3ccccc3nc2SCC(=O)Nc2cccc(C(F)(F)F)c2)cc1 | 0% | – |
| COC(=O)C1=C(C)NC(=O)CC1c1ccccc1OC (stereo not given) | -1.64% | – |
| O=C(c1cc(=O)c2ccccc2o1)N1CCN(c2ccccc2)CC1 | -1.8% | – |
| C=CCOc1cccc(C2C(C(=O)c3ccc(C)o3)=C(O)C(=O)N2CCN2CCOCC2)c1 (stereo not given) | -32.9% | – |
| CNC(=O)NC(=O)C(OC(=O)c1cccc(S(=O)(=O)N2CCCCC2)c1)c1ccccc1 (stereo not given) | – | 23.1 µM (active) |
| CCn1cc(CN2CCC(C(=O)Nc3cccc(-c4cccc(Cl)c4)c3)CC2)cn1 | 12% | – |
| COc1ccc(C(=O)COC(=O)c2c(C)noc2C)cc1Cl | 3.29% | – |
| Cc1cc(C)c2[nH]c(=O)c(CN(Cc3ccccc3)C(=S)NCCCN(C)C)cc2c1 | 20.3% | – |
| COc1cccc(CNC(=O)CCC(=O)N2CC3CCCN3c3ccccc32)c1 (stereo not given) | 21.6% | – |
| O=C(NCc1ccc(F)cc1)c1cc(C2CCCCN2C(=O)C2CCCCC2)on1 (stereo not given) | -3.92% | – |
| Cc1ccc(NC(=O)Cn2sc3ccccc3c2=O)cc1 | -4.65% | – |
| COCCCNC(NC(=O)c1ccc(C)cc1)C(Cl)(Cl)Cl (stereo not given) | – | 20.6 µM (active) |
| Cc1ccccc1NC(=O)NNC(=O)OC(C)(C)C | 15.7% | – |
| CCOC(=O)C1CCN(Cc2ccc(-c3ccccc3)cc2)CC1 | 5.14% | – |
| CC(C)C[C@H]1CNC(=O)C(=O)N1C[C@H]1CCCN1C[C@H](Cc1ccc(O)cc1)N1C[C@H](CC(C)C)N(CC2CCCCCC2)C(=O)C1=O | 2.62% | – |
| Cn1c(=N)n(CC(O)c2cccs2)c2ccccc21 (stereo not given) | 4.57% | – |
| COc1ccc(C(=O)Nc2onc3c2CCCC3)cc1 | -22.3% | – |
| CC(C)Cn1c(N)c(C(=O)NCc2cccs2)c2nc3ccccc3nc21 | – | 10.3 µM (active) |

| SMILES | activity change, negative = cytotoxicity | Potency |
| --- | --- | --- |
| Cc1cc(C)cc(-n2ccnc2SCC(=O)Nc2nc3ccccc3s2)c1 | -4.98% | – |
| COc1cc(OC)cc(C(=O)N[C@H](C(=O)Nc2nc3ccccc3[nH]2)C(C)C)c1 | – | 14.6 µM (active) |
| CC1=C(C(=O)N2CCOCC2)CC(CC(=O)NCc2cccs2)C(=O)N1CCCN1CCCC1=O (stereo not given) | -2.21% | – |
| CC(C)c1ccc(NC(=O)Cn2c3ncccc3c(=O)n2-c2ccccc2)cc1 | -4.24% | – |
| CN1C[C@@H](CO)O[C@@H](n2cnc3c(N4CCN(CCO)CC4)ncnc32)C1 | 7.63% | – |
| Cc1ccc(CC2CC(=O)N(c3cc(C)ccc3C)C2=O)cc1 (stereo not given) | -2.95% | – |
| CC(Oc1ccc(Br)cc1)C(=O)NC1CCCCCC1 (stereo not given) | -11% | – |
| O=C1c2ccccc2C(=O)c2c1cccc2N1CCN(Cc2ccccc2)CC1 | – | 18.4 µM (active) |
| CCc1nc2cccnc2n1-c1ccc(CC(=O)Nc2c(C)cccc2C)cc1 | 7.03% | – |
| CN(C)c1ccc(/C=C2\C=Cc3ccccc32)cc1Br | 0.234% | – |
| CC(=O)Nc1cc(-c2ccc(N3CCN(C)CC3)cc2)cn2c(-c3cccc(C(=O)N(C)C)c3)cnc12 | 6.38% | – |
| Cc1ccccc1N1CCN(CC(=O)NCc2ccc(Cl)cc2)CC1 | -0.77% | – |
| Cc1ccc(CN2CC(N3CCC(Cc4ccccc4)CC3)CS2(=O)=O)cc1 (stereo not given) | -1.68% | – |
| Cn1c(=O)c2c(-c3ccccc3Br)n(Cc3ccccc3)cc2n(C)c1=O | 8.21% | – |
| Cc1ccc2nc(-c3ccc(O)cc3)c(Nc3ccc4c(c3)OCO4)n2c1 | 12.8% | – |
| Cc1ccc(N(CC(=O)NCC(C)c2ccccc2)S(=O)(=O)N(C)C)cc1 (stereo not given) | 3.58% | – |
| COc1ccccc1OCc1nc2ccccc2s1 | -20% | – |
| CC1(C)CC2CC(C)(CN2c2ncnc3ccc(Br)cc23)C1 (stereo not given) | – | 2.59 µM (active) |
| COc1ccc(C(=O)NCC(c2ccc(N(C)C)cc2)N2CCc3ccccc32)c(OC)c1 (stereo not given) | 14.2% | – |
| CC(Sc1nnc(C2CC2)n1C1CC1)C(=O)Nc1ccc(C(N)=O)cc1 (stereo not given) | 6.16% | – |
